# Measurements as given in the supplement of paper PMC11001985.
# Compound: C#CCNC(=O)CCSSCCC(=O)NCCc1ccc(C=O)c(C=O)c1
# Experiment: lysine labeling ratio R10:1 (500 µM / 50 µM probe), SILAC-ABPP in living cells; higher = lower intrinsic lysine reactivity toward the probe, active = 2 or less
# Conditions: HeLa; probe concentrations 500 vs 50 µM
# Summary of the method: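 The two probe levels, 50 µM and 500 µM, of an alkyne-tagged, disulfide-linked lysine probe were applied to living light and heavy SILAC HeLa cells in PBS at room temperature, and the labels were run in both forward and reverse orientation. Mixed lysates underwent biotin-azide click chemistry, trypsin digestion, neutravidin capture, DTT release and alkylation before LC-MS/MS on a TIMS-TOF Pro. R is the filtered median high-probe/low-probe MS1 peptide ratio for each lysine, summarised as the median over forward and reverse replicates. Nothing above 20 is reported; such values are set to 20.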
# Sequence of UniProt Q15149 (Q15149 whole entry): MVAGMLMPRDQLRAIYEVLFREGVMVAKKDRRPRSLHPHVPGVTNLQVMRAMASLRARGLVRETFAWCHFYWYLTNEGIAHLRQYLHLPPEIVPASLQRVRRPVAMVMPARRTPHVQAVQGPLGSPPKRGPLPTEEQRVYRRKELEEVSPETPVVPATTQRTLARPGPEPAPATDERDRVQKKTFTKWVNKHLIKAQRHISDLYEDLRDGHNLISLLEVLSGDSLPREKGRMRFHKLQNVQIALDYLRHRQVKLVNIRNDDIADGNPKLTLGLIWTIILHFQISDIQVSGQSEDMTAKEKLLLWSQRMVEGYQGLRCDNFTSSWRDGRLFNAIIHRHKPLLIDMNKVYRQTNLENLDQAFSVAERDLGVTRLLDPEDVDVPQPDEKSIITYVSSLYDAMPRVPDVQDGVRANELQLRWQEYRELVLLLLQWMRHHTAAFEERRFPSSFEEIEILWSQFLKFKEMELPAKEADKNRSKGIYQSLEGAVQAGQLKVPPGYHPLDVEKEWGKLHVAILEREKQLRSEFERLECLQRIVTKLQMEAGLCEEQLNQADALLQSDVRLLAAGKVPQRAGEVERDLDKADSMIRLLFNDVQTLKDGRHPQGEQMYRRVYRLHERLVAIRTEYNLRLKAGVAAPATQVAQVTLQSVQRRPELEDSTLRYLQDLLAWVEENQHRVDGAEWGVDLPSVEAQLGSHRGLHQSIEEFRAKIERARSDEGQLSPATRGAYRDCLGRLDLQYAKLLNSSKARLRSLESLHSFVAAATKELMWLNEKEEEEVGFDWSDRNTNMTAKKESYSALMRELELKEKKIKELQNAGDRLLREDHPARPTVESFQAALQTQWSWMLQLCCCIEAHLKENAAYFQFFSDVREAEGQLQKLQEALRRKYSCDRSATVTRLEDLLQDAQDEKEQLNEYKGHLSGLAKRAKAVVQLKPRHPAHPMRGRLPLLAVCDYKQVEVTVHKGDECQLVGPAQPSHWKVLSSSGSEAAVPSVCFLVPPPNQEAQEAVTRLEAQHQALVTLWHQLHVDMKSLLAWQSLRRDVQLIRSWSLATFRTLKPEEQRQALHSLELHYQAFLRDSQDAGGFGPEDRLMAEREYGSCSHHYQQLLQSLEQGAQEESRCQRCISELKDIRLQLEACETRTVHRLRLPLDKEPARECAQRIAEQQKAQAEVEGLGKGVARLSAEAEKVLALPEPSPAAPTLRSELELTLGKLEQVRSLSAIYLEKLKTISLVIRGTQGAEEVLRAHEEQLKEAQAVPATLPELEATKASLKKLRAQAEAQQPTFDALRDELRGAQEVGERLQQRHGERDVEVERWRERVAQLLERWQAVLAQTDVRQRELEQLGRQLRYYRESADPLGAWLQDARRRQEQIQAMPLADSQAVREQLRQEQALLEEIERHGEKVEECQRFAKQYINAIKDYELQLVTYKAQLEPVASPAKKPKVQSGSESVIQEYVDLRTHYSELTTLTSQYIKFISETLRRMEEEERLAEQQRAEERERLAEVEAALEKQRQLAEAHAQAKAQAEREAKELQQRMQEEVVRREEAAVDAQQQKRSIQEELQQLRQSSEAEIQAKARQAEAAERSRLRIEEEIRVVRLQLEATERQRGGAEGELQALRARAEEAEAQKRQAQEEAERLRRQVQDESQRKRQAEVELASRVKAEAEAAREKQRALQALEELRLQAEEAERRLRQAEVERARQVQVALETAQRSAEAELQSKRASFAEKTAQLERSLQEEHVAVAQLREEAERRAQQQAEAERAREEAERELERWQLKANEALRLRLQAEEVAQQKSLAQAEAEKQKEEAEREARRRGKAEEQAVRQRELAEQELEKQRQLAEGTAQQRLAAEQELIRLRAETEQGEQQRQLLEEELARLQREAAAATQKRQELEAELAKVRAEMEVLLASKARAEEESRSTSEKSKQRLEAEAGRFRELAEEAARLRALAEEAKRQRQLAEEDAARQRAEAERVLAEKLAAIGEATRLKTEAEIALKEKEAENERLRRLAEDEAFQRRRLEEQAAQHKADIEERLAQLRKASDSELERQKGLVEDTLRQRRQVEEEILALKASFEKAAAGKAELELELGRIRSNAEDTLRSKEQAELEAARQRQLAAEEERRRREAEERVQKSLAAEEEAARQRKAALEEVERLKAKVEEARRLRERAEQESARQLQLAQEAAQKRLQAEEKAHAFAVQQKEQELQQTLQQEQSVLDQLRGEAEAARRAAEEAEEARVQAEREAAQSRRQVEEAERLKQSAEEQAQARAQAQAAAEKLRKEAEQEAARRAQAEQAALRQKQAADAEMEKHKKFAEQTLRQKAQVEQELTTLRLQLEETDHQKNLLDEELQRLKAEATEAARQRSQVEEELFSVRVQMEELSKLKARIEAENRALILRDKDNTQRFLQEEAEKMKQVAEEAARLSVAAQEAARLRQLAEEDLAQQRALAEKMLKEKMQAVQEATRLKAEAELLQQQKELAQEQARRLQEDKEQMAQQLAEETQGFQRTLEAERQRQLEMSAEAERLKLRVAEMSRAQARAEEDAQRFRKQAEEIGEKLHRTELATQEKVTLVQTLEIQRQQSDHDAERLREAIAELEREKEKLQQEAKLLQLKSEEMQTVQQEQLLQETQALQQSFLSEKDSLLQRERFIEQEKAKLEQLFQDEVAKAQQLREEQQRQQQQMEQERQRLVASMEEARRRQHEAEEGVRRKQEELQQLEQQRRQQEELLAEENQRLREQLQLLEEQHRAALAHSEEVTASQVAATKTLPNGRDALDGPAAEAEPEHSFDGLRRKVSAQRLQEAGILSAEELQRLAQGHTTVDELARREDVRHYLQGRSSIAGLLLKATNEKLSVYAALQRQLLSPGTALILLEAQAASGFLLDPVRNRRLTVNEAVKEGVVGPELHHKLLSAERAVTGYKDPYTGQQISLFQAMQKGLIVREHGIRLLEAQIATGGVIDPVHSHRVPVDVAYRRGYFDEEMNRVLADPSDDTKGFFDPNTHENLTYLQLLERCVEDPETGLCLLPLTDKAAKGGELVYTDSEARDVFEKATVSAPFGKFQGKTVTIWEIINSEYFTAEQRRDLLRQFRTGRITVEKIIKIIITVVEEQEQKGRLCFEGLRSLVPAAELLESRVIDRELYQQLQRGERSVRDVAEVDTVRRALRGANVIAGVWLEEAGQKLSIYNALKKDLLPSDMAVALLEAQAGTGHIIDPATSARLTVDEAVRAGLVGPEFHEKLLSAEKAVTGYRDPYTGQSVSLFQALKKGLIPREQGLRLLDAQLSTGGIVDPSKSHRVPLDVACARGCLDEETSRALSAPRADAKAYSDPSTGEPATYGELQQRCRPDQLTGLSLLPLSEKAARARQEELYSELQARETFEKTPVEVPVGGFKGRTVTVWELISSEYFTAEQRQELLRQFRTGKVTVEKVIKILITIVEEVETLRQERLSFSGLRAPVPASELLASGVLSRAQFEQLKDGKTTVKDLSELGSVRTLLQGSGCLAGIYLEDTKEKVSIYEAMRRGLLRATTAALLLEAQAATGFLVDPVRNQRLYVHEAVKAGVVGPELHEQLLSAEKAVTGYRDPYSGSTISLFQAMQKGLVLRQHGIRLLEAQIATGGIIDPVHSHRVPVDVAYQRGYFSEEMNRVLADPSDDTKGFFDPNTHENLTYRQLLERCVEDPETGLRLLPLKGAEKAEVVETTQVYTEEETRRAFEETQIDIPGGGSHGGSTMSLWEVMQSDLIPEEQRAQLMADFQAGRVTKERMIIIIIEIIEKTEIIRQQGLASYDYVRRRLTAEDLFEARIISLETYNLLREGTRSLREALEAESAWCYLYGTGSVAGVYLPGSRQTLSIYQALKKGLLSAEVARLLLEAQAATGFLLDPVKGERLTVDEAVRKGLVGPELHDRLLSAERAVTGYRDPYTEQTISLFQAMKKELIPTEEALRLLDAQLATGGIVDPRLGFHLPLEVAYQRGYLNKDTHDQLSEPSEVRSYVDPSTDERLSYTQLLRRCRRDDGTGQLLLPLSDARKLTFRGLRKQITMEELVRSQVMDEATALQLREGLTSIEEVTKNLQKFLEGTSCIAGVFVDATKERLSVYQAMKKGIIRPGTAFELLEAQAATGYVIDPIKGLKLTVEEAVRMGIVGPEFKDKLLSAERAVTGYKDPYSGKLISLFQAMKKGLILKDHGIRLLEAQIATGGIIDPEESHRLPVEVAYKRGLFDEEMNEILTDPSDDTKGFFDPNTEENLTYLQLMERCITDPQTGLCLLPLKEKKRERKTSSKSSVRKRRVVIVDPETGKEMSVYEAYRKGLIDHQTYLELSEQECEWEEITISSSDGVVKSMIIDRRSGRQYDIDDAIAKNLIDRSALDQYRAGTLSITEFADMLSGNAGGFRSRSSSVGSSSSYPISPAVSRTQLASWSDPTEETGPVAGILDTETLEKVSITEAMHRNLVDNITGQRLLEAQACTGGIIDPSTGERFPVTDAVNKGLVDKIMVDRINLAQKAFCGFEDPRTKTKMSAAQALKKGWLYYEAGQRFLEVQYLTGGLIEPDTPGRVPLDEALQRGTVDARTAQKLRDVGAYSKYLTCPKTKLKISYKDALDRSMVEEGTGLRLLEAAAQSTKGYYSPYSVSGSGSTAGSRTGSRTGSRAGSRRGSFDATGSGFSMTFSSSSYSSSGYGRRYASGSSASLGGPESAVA
# Sequence of UniProt O75955 (O75955 whole entry): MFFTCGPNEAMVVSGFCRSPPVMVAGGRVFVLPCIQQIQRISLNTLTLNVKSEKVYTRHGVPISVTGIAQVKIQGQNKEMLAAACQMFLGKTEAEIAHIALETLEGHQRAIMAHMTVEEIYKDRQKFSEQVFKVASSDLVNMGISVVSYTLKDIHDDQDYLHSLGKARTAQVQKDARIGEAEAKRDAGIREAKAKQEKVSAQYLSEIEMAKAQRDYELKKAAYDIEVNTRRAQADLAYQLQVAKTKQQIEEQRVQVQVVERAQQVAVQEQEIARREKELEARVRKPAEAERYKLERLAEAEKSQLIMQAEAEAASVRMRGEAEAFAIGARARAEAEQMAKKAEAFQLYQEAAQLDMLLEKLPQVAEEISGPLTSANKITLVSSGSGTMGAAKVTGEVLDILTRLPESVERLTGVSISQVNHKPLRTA
row,Target,lysine labeling ratio R10:1
1,SERPINC1 (lysine site: K260) (UniProt P01008),5.6 (inactive)
2,ITGA2 (lysine site: K884) (UniProt P17301),1.93 (active)
3,SPTBN1 (lysine site: K1815) (UniProt Q01082),2.56 (inactive)
4,MYH9 (lysine site: K299) (UniProt P35579),2.23 (inactive)
5,MSLN (lysine site: K299) (UniProt Q13421),3.1 (inactive)
6,UniProt P55285 (lysine site: K276),1.67 (active)
7,P4HB (lysine site: K103) (UniProt P07237),4.27 (inactive)
8,SCAMP3 (lysine site: K102) (UniProt O14828),1.06 (active)
9,UniProt P46781 (lysine site: K180),2.7 (inactive)
10,PDCD6IP (lysine site: K303) (UniProt Q8WUM4),2.47 (inactive)
11,CCDC124 (lysine site: K94) (UniProt Q96CT7),4.68 (inactive)
12,LPL (lysine site: K129) (UniProt P06858),1.65 (active)
13,HNRNPA2B1 (lysine site: K173) (UniProt P22626),7.67 (inactive)
14,UniProt Q15149 (lysine site: K3285),4.73 (inactive)
15,PTK7 (lysine site: K636) (UniProt Q13308),11 (inactive)
16,SPTAN1 (lysine site: K1419) (UniProt Q13813),0.907 (active)
17,XRCC6 (lysine site: K299) (UniProt P12956),1.09 (active)
18,PLXNB2 (lysine site: K1110) (UniProt O15031),4.66 (inactive)
19,SPTAN1 (lysine site: K719) (UniProt Q13813),3.93 (inactive)
20,TFRC (lysine site: K177) (UniProt P02786),2.39 (inactive)

row,Target,lysine labeling ratio R10:1
1,UniProt Q16629 (lysine site: K70),1.67 (active)
2,UniProt P62244 (lysine site: K32),4.35 (inactive)
3,ALDOA (lysine site: K13) (UniProt P04075),8.82 (inactive)
4,EPHA2 (lysine site: K475) (UniProt P29317),2.38 (inactive)
5,PTPRF (lysine site: K1016) (UniProt P10586),3.97 (inactive)
6,ABCB1 (lysine site: K748) (UniProt P08183),1.52 (active)
7,CD109 (lysine site: K1022) (UniProt Q6YHK3),0.98 (active)
8,CHCHD3 (lysine site: K63) (UniProt Q9NX63),1.33 (active)
9,UniProt P05787 (lysine site: K304),7.25 (inactive)
10,VASN (lysine site: K154) (UniProt Q6EMK4),1.64 (active)
11,LAMB1 (lysine site: K1368) (UniProt P07942),1.59 (active)
12,SEMA3C (lysine site: K495) (UniProt Q99985),2.53 (inactive)
13,IL17RA (lysine site: K274) (UniProt Q96F46),0.998 (active)
14,UniProt Q15149 (lysine site: K2277),0.748 (active)
15,FLOT1 (lysine site: K285) (UniProt O75955),1.67 (active)
16,DNASE1L1 (lysine site: K107) (UniProt P49184),1.25 (active)
17,ARPC3 (lysine site: K29) (UniProt O15145),1.49 (active)
18,TKT (lysine site: K314) (UniProt P29401),5.08 (inactive)
19,UniProt Q15149 (lysine site: K597),3.48 (inactive)
20,RARS (lysine site: K471) (UniProt P54136),2.85 (inactive)
